The entries come from a sample that favours hits as a whole.
hNpr1 antagonist = Natriuretic polypeptide receptor (hNpr1) antagonism - Primary qHTS | Atrial natriuretic peptide receptor 1 (Homo sapiens), P16066 | HEK293 hNpr1 GloSensor cGMP, ANP-stimulated luminescence | Potency, µM (highest dose often 46.3 µM), hits mostly inhibitors | 76,000 compounds, 1.6% hits; further: nearly all actives have a fitted effect of over 60% in size
Target sequence (P16066 whole entry, looked up): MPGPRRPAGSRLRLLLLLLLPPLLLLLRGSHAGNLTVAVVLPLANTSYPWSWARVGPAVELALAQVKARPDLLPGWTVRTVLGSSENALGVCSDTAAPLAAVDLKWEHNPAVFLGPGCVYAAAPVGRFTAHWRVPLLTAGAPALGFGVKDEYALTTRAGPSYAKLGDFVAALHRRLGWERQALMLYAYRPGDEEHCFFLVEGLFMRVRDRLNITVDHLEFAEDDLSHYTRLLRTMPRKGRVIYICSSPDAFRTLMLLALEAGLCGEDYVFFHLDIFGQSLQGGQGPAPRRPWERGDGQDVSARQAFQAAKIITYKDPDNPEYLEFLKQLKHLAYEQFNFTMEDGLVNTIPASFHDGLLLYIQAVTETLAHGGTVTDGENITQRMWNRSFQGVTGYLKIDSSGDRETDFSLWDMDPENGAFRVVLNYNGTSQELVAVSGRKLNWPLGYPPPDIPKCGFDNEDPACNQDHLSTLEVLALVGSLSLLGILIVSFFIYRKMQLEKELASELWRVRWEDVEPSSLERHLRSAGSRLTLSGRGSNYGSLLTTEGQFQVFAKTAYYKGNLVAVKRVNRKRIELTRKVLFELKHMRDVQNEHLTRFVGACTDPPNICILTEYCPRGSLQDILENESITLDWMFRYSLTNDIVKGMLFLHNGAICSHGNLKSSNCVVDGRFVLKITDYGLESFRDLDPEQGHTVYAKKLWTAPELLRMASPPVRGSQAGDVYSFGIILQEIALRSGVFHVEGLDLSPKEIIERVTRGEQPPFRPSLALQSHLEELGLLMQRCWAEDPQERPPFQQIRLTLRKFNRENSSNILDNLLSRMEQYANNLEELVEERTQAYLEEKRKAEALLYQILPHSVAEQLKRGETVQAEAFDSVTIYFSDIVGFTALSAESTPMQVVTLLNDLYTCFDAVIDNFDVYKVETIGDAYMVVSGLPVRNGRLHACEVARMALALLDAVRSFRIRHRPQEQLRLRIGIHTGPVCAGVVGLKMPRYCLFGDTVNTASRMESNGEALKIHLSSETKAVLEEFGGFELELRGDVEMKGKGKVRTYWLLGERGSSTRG
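Compound pre-incubated 30 min at room temperature on GloSensor-loaded HEK293 cells stably carrying hNpr1 and the pGS-40F cGMP biosensor. Stimulation uses hNppA at 0.1 nM final; luminescence is taken at baseline and 20 min post-agonist.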
GPT2 inhibitor = Primary qHTS assay for inhibitors of Glutamate pyruvate transaminase 2 (GPT2); Alanine aminotransferase 2 (Homo sapiens), Q8TD30; Recombinant GPT2, coupled pyruvate oxidase/HRP Amplex Red fluorescence; Potency, µM (titrated, usually from 57.7 µM), most hits filed as inhibitors; 100,000 compounds, 0.25% hits; AID 1671188, 2021; active means well fitted inhibition curve with a large enough effect; inconclusive means small, poorly fitted or top-dose-only effect; further: nearly all actives have a fitted effect of over 60% in size
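GPT2 10ng/uL, a-KG 250uM, L-Ala 2mM, HEPES pH7.5 + 0.0001% Tween; 30 min RT. Then Amplex mix (PO/HRP/ThPP), 30 min RT dark, fluorescence. AOA 50uM used as positive control.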
NPR1 antag cnf = Natriuretic polypeptide receptor (hNpr1) antagonism - Confirmation | shares compounds with hNpr1 antagonist | HEK293 hNpr1 cGMP GloSensor luminescence, ANP-stimulated | Potency, µM (titrated, usually from 57.6 µM), most hits filed as inhibitors | 1,400 compounds, 76% hits | AID 1347044, 2019; further: nearly all actives have a fitted effect of over 70% in size
NPR2 antag = Natriuretic polypeptide receptor (hNpr2) antagonism - Subtype selectivity assay. shares compounds with hNpr1 antagonist. HEK293 hNpr2 GloSensor cGMP luminescence, CNP-stimulated. Potency, µM (highest dose often 57.6 µM), actives largely listed as inhibitors. 1,400 compounds, 67% hits. AID 1347046, 2019; further: nearly all actives have a fitted effect of over 70% in size
FLuc counter = Natriuretic polypeptide receptor (hNpr1) antagonism - Confirmation firefly luciferase (FLuc) inhibition counterscreen. shares compounds with hNpr1 antagonist. purified FLuc enzyme, luminescence, Km substrate. 1,400 compounds, 0.7% hits. Potency, µM (titrated, usually from 57.6 µM), most hits filed as inhibitors; active means well fitted inhibition curve with a large enough effect; inconclusive means small, poorly fitted or top-dose-only effect; further: series mostly up to about 58 µM
GloSensor ctrl = Natriuretic polypeptide receptor (hNpr1) antagonism - Counterscreen GloSensor control cell line; shares compounds with hNpr1 antagonist; HEK293 GloSensor cGMP, SNP-stimulated, luminescence; Potency, µM (titrated, usually from 57.6 µM), hits mostly inhibitors; 1,400 compounds, 69% hits; AID 1347051, 2019; further: nearly all actives have a fitted effect of over 70% in size
Hits are given with their value; i = inactive; ? = inconclusive; nt = no result given. Unless noted, the call rests on the fitted dose curve.

SMILES	hNpr1 antagonist	GPT2 inhibitor	NPR1 antag cnf	NPR2 antag	FLuc counter	GloSensor ctrl
CCn1nccc1C(=O)N1CCC(c2nc(CCOc3cccc(C)c3)no2)C1 (stereo not drawn)	nt	i	nt	nt	nt	nt
COc1ccc(-c2noc(CC3CCN(C(=O)c4cc(OC)cc(OC)c4)CC3)n2)cc1	?	i	nt	nt	nt	nt
O=C(NC1CCCCCC1)c1ccc2oc(-c3cccnc3)nc2c1	nt	i	nt	nt	nt	nt
COc1ccccc1C(=O)N1CCC(C(NC(=O)c2cccs2)C(=O)N2CCCCC2)CC1 (stereo not drawn)	i	i	nt	nt	nt	nt
COc1ccc(C2Cn3nnc(C(=O)N4CCN(C(=O)Cc5ccc(Cl)cc5)CC4)c3CO2)cc1 (stereo not drawn)	?	i	19µM	?	i	22µM
CCOc1cc(C(=O)N2CCC(Cc3nc(-c4ccc(F)cc4)no3)CC2)cc(OCC)c1OCC	?	i	nt	nt	nt	nt
COc1ccc(CN2C=C(C(=O)OCc3c(C)noc3C)C(C)=NS2(=O)=O)cc1	i	?	nt	nt	nt	nt
CCCC(=O)NC[C@@H]1CC[C@H]2C[C@@H]1C2(C)C	i	i	nt	nt	nt	nt
COc1cccc(C(=O)N2CCCN(c3cc(-c4ccc(Cl)cc4)[nH]n3)CC2)c1OC	11µM	?	19µM	17µM	i	15µM
CC(C)CCN1CCC(Cc2ccc(C(=O)NC3CC3)cc2)CC1	i	i	nt	nt	nt	nt
CSc1ccc(CNC(=O)c2cc3c(s2)CCN(C(=O)c2ccccc2)C3)cc1	?	i	nt	nt	nt	nt
O=C(NCCOc1ccccc1)c1cnc2n1CCN(Cc1ccccc1O)CC2	i	i	nt	nt	nt	nt
COc1ccc(-c2noc(CC3CCN(C(=O)c4cc(OC)c(OC)c(OC)c4)CC3)n2)cc1	?	i	nt	nt	nt	nt
Cc1ccc(OCc2nc(C3CCCCN3C(=O)NC3CCCCC3)no2)cc1 (stereo not drawn)	nt	i	nt	nt	nt	nt
COc1ccc(-c2ccnc(N[C@H]3CO[C@H]4[C@@H]3OC[C@H]4OC(=O)Nc3ccc(C(C)(C)C)cc3)n2)cc1	i	i	nt	nt	nt	nt
O=c1[nH]c(C2CCN(Cc3cccc(-c4cccs4)c3)CC2)nc2ccc(F)cc12	?	i	i	?	i	?
CC(C)c1nncn1C1CCN(S(=O)(=O)c2ccc(Br)s2)CC1	11µM	i	24µM	?	i	22µM
Cc1nn(-c2ccc(F)cc2)c(Oc2ccccc2F)c1CCC(=O)NCC1CC1	i	i	nt	nt	nt	nt
COc1ccc(-c2cnc3[nH]cc(CC(=O)Nc4ccc(OC)nc4)c3c2)cc1	?	i	?	?	i	?
CN1CCC(OC2CCN(C(=O)CC3CCCC3)CC2)CC1	i	i	nt	nt	nt	nt
COCCNc1c(-c2noc(C)c2C(=O)Nc2ccc(OC)cc2)cnn1C	i	i	nt	nt	nt	nt
COc1ccccc1OCc1cc(C(=O)N2CCC(NC(C)=O)CC2)n[nH]1	i	i	nt	nt	nt	nt
CN1CCC(NC[C@H]2O[C@H](Cc3cc(-c4cccc(O)c4)on3)CC[C@@H]2O)CC1	?	i	?	i	i	?
O=C(c1ccc2c(c1)OCO2)N1CCC(n2cc(-c3nc(-c4ccccc4)no3)nn2)CC1	?	i	nt	nt	nt	nt
CC(C)(C)NC(=O)N1CCC2(CC1)CC(Cc1nc(-c3cnccn3)no1)CCO2 (stereo not drawn)	i	i	nt	nt	nt	nt
SMILES	hNpr1 antagonist	GPT2 inhibitor	NPR1 antag cnf	NPR2 antag	FLuc counter	GloSensor ctrl
CC(C)NC(=O)NC[C@H]1OC[C@@H](NCc2cccs2)[C@@H]1O	i	i	nt	nt	nt	nt
CCOc1ccc(C(=O)N2CCC(Cc3nc(-c4cccc(OC)c4)no3)CC2)cc1	7.08µM	i	9.68µM	12.2µM	i	9.68µM
O=C(c1ccccc1Cl)N1CCN(c2cc(-c3ccccc3)[nH]n2)CC1	i	?	nt	nt	nt	nt
CNCCC(Oc1ccccc1C)c1ccccc1 (stereo not drawn)	nt	i	nt	nt	nt	nt
CN1CCCC1c1nc(C2CN(S(=O)(=O)c3ccc(C#N)cc3)C2)no1 (stereo not drawn)	i	i	nt	nt	nt	nt
c1ccc(-c2nc3ccncc3[nH]2)nc1	i	i	nt	nt	nt	nt
CCc1ccccc1NC(=O)Nc1cccc(-c2ccc(N3CCOCC3)nn2)c1	i	i	nt	nt	nt	nt
O=C(N[C@H]1CCN2C(=O)c3ccccc3NC(=O)[C@@H]2C1)c1cccs1	i	i	nt	nt	nt	nt
COc1ccccc1CNC(=O)C1CCc2ncc(-c3ccsc3)n2C1 (stereo not drawn)	i	i	?	i	i	i
O=C(NC1CCCc2c1[nH]c1ccc(Cl)cc21)c1ccncc1 (stereo not drawn)	?	i	?	i	i	i
COc1cccc(-c2c(C(=O)NCCc3ccccc3F)nc3sccn23)c1	nt	i	nt	nt	nt	nt
O=C1N(CC2CC2)CCOC12CCN([S+](=O)([O-])c1ccc(C(F)(F)F)cc1)CC2	11µM	i	18µM	20µM	i	11µM
CCC(O)c1cc2n(n1)CCN(C(=O)c1ccc(-c3ccccc3)n1C)C2 (stereo not drawn)	16µM	i	24µM	24µM	i	24µM
O=C(c1ccc(F)c(Cl)c1)N1CCN(c2cc(C(F)(F)F)ncn2)CC1	i	i	nt	nt	nt	nt
O=C(Nc1ccc(F)c(Cl)c1)C1CCc2sc(C(=O)N3CCOCC3)cc2C1 (stereo not drawn)	8.91µM	i	10.9µM	12.2µM	i	9.68µM
COc1ccc(CN2C[C@@H](CO)[C@H](c3nc(C)no3)C2)cc1C	i	i	nt	nt	nt	nt
CN1CCN(C(=O)c2ccc3nnc(-c4ccc(OC(F)(F)F)cc4)n3c2)CC1	nt	i	nt	nt	nt	nt
COc1ccc(NC(=O)Cc2c[nH]c3ncc(-c4ccccc4C)cc23)cc1	35µM	i	25µM	18µM	i	31µM
Cn1c(N2CCN(C(=O)CC[C@H]3NC(=O)c4ccccc4NC3=O)CC2)nc2ccccc21	i	i	nt	nt	nt	nt
COc1cc(CN2CCC(C)(c3noc(C4CCOCC4)n3)CC2)cc(OC)c1	?	?	?	?	i	i
O=c1[nH]c(N2CCOCC2)nc2c1CCN(S(=O)(=O)c1ccc3c(c1)CCC3)CC2	i	i	nt	nt	nt	nt
Cc1ccc(C(=O)N2CCN(c3cc(-c4ccccc4)[nH]n3)CC2)c(C)c1	11µM	i	24µM	24µM	i	22µM
CCOCC1(C)COc2ccc(C(=O)Nc3cccnc3)cc2N1 (stereo not drawn)	i	i	nt	nt	nt	nt
COc1ccccc1-c1cccc(C(=O)N2CCN(C(=O)c3ccc(Cl)nc3)CC2)c1	nt	i	nt	nt	nt	nt

Screening data from PubChem.
